Gal4-VP16 FLuc – counter-screen for ROR gamma inhibitors: Gal4-VP16 reporter; Drosophila S2 Gal4-VP16 UAS-luciferase, luminescence, 20 h; 310,000 tested, 3.5% active; Potency, µM (series often up to 53.6 µM), without a hit: top-dose activity, negative = inhibition, usual class: inhibitors;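 further: Gal4-VP16 expression switched on by copper sulfate through the metallothionein promoter; nearly all actives have a fitted effect of over 50% in size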
DT40 TDP1 CPT – growth inhibition of DT40 Tdp1-/-;hTDP1 cells with camptothecin (screen for TDP1 inhibitors); chicken DT40 Tdp1-/-;hTDP1 cells + 20 nM CPT, ATP luminescence, 48 h; 420,000 tested, 12% active; AID 686979; Potency, µM (titrated, usually from 46.2 µM), for inactives: top-dose activity change, negative = growth inhibition, hits mostly inhibitors; further: nearly all actives have a fitted effect of over 55% in size
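Cell growth measured by CellTiter-Glo luminescence after a minimum 48 h, 37 C compound exposure with 20 nM CPT in Tdp1-knockout DT40 cells stably expressing hTDP1, seeded 400/well; qHTS titration format.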
RORg inh – ROR gamma (mouse) transcription inhibition | P51450 | Drosophila S2 Gal4-RORgamma UAS-luciferase reporter, 20 h | Potency, µM (top dose mostly 53.6 µM), without a hit: at the highest dose activity change, negative = inhibition, actives largely listed as inhibitors | 310,000 tested, 5.4% active; further: nearly all actives have a fitted effect of over 60% in size
Target sequence (P51450 whole entry, looked up, the tested form may be a part): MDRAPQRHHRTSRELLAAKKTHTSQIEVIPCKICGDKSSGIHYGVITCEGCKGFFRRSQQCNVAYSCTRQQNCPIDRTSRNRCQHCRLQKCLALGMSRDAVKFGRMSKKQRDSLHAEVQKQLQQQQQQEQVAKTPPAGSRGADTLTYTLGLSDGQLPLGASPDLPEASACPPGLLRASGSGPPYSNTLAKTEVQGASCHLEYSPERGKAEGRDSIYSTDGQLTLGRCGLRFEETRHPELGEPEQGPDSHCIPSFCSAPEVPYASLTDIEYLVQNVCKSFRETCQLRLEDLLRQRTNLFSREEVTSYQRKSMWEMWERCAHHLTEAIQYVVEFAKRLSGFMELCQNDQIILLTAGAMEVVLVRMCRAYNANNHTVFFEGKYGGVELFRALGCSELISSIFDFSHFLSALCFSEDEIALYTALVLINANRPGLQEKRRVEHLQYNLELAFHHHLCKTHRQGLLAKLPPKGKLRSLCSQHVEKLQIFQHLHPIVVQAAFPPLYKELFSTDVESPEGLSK
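Stably transfected Drosophila Schneider cells are the test system, with ROR gamma fused to Gal4 and luciferase under UAS control; luminescence is read after 20 hr of 700 uM copper sulfate induction at ambient temperature.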
DT40 TDP1 no CPT – qHTS for Inhibitors of human tyrosyl-DNA phosphodiesterase 1 (TDP1): qHTS in cells in absence of CPT; DT40 Tdp1-/- hTDP1 cells, no CPT, ATP luminescence, 48 h; Potency, µM (highest dose often 46.2 µM), inactives show at the highest dose activity change, negative = growth inhibition, most hits filed as inhibitors; 420,000 tested, 15% active; AID 686978, 2013; further: nearly all actives have a fitted effect of over 55% in size
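Luminescent ATP content (CellTiter-Glo) served as the growth readout. Knockout chicken DT40 cells expressing human TDP1 were exposed to compounds without camptothecin for a minimum 48 hr at 37 °C.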
TDP1 inh – TDP1 (human) enzyme inhibition | 350,000 tested, 0.28% active | Potency, µM (doses to about 130 µM), inactives show top-dose activity change, negative = inhibition, most hits filed as inhibitors | recombinant TDP1, AlphaScreen DNA substrate cleavage; further: nearly all actives have a fitted effect of over 40% in size
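Tdp1 1 nM final; 15 min RT w/ cpd; substrate 15 nM, 5 min; beads 10 ug/ml, 10 min; AlphaScreen read. Neg ctrl: no enzyme.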
Numbers without * were called inactive; ? = inconclusive; · = no result shown; ! = not confirmed by another sample; [ ] = dose if it differs, or a comment. Hits are enriched below; roughly 19% of the tested compounds scored in any of these assays. The call rests on the fitted dose curve; in most records, active means well fitted curve in the direction sought with a large enough effect; inconclusive means small, poorly fitted or top-dose-only effect, or another doubt; inactive means no such curve, though single readings can be large; an effect the other way counts as inactive or inconclusive. On the % scale 0 is the no-effect control and ±100 the full control effect; potency means the concentration at half of the fitted maximal effect.

SMILES	Gal4-VP16 FLuc	DT40 TDP1 CPT	RORg inh	DT40 TDP1 no CPT	TDP1 inh
CC(=O)Nc1cc2nn(-c3ccccc3)nc2cc1C	?	0.4%	?	-15.8%	3.7%
CCN(CC)c1ncnc2c1sc1nc(C)cc(C)c12	1.9%	?	-20.1%	?	0.0%
Cc1sc(NC(=O)C2c3ccccc3Oc3ccccc32)c(C(=O)OC(C)C)c1C	·	18.4µM*	·	?	4.2%
O=C(c1cc(COc2ccc(F)cc2Cl)on1)N1C[C@H]2CC[C@H]1C2	?	?	41.7%	?	0.3%
Cc1nc(N2CCCCC2)c2c(C)c(C(=O)Nc3ccc4c(c3)OCCO4)sc2n1	-24.1%	?	29.6%	4.11µM*	3.9%
COc1ccc(N2C(=O)CC(Sc3nc4ccccc4s3)C2=O)cc1OC (stereo not given)	5.62µM*	4.61µM*	6.31µM*	2.91µM*	9.0%
CN(C)Cc1c(C(=O)N/N=C/C=C/c2ccccc2)nnn1-c1nonc1N	?	0.2%	?	3.0%	3.5%
COc1ccccc1N1CCN(C(=O)c2ccc3ncsc3c2)CC1	·	6.51µM*	·	2.31µM*	·
COc1ccc(C(=O)Cn2cnc3ccccc3c2=O)c(OC)c1	8.91µM*	-29.3%	4.47µM*	?	2.9%
Cc1ccc(NC(=O)COc2ccccc2C(=O)Nc2ccccc2)cc1Cl	-17.3%	18.4%	32.0%	6.5%	4.7%
Clc1ccc(CN2C3=NCCCN3c3ccccc32)cc1	-25.5%	25.9µM*	-0.9%	20.6µM*	8.4%
CN1CCN(c2nc(-c3ccc(C(C)(C)C)cc3)nc3ccccc23)CC1	?	?	?	20.6µM*	·
Cc1ccccc1-n1c(SCC(=O)O)nc2sc3c(c2c1=O)CCCC3	-10.0%	-18.4%	12.0%	-0.8%	·
Cc1nnc2c3ccccc3nc(N3CCN(c4cccc(Cl)c4)CC3)n12	·	13µM*	·	11.6µM*	5.6%
COc1ccc(CN2CCN(C(=O)CN3C(=O)C4C5C=CC(C5)C4C3=O)CC2)c(OC)c1OC (stereo not given)	6.31µM*	-27.9%	-28.0%	?	2.0%
C=CCn1c(-c2ccc(=O)n(Cc3ccccc3)c2)n[nH]c1=S	-8.8%	·	-26.9%	·	-6.7%
C#CC(CC)(CC)NC(=O)c1cc(S(=O)(=O)N2CCCCC2)ccc1N1CCOCC1	·	-5.2%	·	-16.5%	7.4%
Nc1c(C(=O)NCCc2ccc(Cl)cc2)sc2ccc(S(=O)(=O)N3CCCCC3)cc12	0.9%	·	29.4%	·	4.2%
O=C(CSc1nccn1Cc1ccc2c(c1)OCO2)Nc1ccccc1F	·	1.3%	·	-21.0%	6.6%
Oc1ccc2ccccc2c1-c1sc(Nc2ccccc2)n[n+]1-c1ccc(F)cc1	-12.9%	?	-7.4%	16.4µM*	·
COC(=O)c1ccc2nc(-c3ccc(F)cc3)c(Cc3ccccc3C(F)(F)F)n2c1	·	-10.2%	·	-22.7%	·
COC(=O)c1ccc(NC(=O)c2ccccc2OCC(=O)Nc2ccc(Br)cc2)cc1	·	?	·	10µM*	·
COc1ccc(Br)c(OC)c1C(=O)NC(=O)Nc1nc(C)cc(C)n1	0.9%	-10.0%	0.3%	-19.1%	-1.2%
COc1ccc(NS(=O)(=O)c2ccc3c(c2)N(C(C)=O)CCO3)c(OC)c1	-0.7%	?	35.2%	?	0.9%
Cc1ccccc1OCC(=O)Nc1ccc(N2CCN(C(=O)c3ccco3)CC2)cc1	-1.8%	?	?	20.6µM*	4.9%
SMILES	Gal4-VP16 FLuc	DT40 TDP1 CPT	RORg inh	DT40 TDP1 no CPT	TDP1 inh
COc1ccc(CNC(=O)CCn2c(=O)oc3ccccc32)c(OC)c1	13.1%[10 µM]	7.5%	8.1%	2.2%	2.6%
NS(=O)(=O)c1ccc(CCNC(=O)CN2CCN(c3ccc(F)cc3)CC2)cc1	2.9%	?	44.0%	?	5.9%
CCOc1ccccc1Nc1sc(C(=O)c2ccccc2)c(N)c1S(=O)(=O)c1ccc(C)cc1	·	?	·	5.8µM*	-5.4%
COC(=O)[C@@]12CCCN1[C@H](c1ccc(-c3ccc(OC)cc3)cc1)[C@@H]1C(=O)N(C)C(=O)[C@@H]12	·	18.4µM*	·	20.6µM*	2.0%
COC(=O)[C@@H](NC(=O)c1ccccc1OC1CCN(S(C)(=O)=O)CC1)C(C)C	8.9%	-6.1%	?	-11.3%	3.9%
COc1cc2c(C(=O)N3CCN(c4cccc(Cl)c4)CC3)cn(C)c(=O)c2cc1OC	6.0%	5.17µM*	?	3.66µM*	5.9%
Clc1ccc(-c2noc(-c3cccnc3N3CCN(c4ccccc4)CC3)n2)cc1	·	-32.7%	·	?	8.6%
O=C(NCc1cccc(C(F)(F)F)c1)C1CC2Cn3c(nc4ccccc43)C2N1Cc1ccccc1 (stereo not given)	·	-90.1%	·	13µM*	·
O=C(Nc1ccc(Br)c(Cl)c1)c1ccco1	17.8%	-14.2%	?	-25.1%	1.0%
CC(=O)NC(c1ccc(C)cc1)c1cc(Cl)c2cccnc2c1O (stereo not given)	0.631µM*	5.17µM*	1.12µM*	4.11µM*	·
COc1cccc(CNC(=O)C(CC(C)C)NS(=O)(=O)c2ccc3c(c2)oc(=O)n3C)c1 (stereo not given)	·	-28.3%	·	-25.8%	-1.2%
CCc1cc(C(=O)Nc2ncccc2O)sc1C	10µM*	?	7.94µM*	-21.5%	1.2%
FC(F)(F)c1cccc(NC(=S)NC(c2ccccc2)c2ccccc2)c1	6.31µM*	3.66µM*	7.08µM*	5.17µM*	-3.0%
COc1cc(NC(=O)c2ccno2)cc(C(=O)Nc2cccc(C(F)(F)F)c2)c1	8.0%	?	-4.9%	16.4µM*	4.7%
C=CCSc1nc2ccccc2c(=O)n1C1CCOC(C)(C)C1 (stereo not given)	0.2%	16.4µM*	1.0%	23.1µM*	0.0%
CCc1nc2c(OCCn3cccc3)cccn2c1N(C=O)Cc1ccc(OC)cc1	·	20.6µM*	·	?	·
COc1ccc(N(C)C(=O)CCS(=O)(=O)c2cccc3nonc23)cc1	0.3%	11.7%	-5.0%	-26.7%	-4.1%
COc1cc(C)nc(OCCNC(=O)COc2ccc(Cl)cc2C)n1	·	16.4µM*	3.0%[0.365 µM]	20.6µM*	-1.1%
COc1cc2nc(CN3CCN(C(c4ccccc4)c4ccccc4)CC3)[nH]c(=O)c2cc1OC	0.8%	·	?	·	·
CC(=O)N1c2c(cc(Br)cc2S(=O)(=O)NCc2cccnc2)CC1C (stereo not given)	-9.1%	0.5%	-6.3%	-21.4%	0.0%
Cc1cccc(OCC(=O)Nc2ccc3c(c2)nc(CCNC(=O)c2ccco2)n3C)c1	·	23.1µM*	·	-28.8%	4.9%
COc1cc(N(C)C)cc(CN(C)CCc2ccc([N+](=O)[O-])cc2)c1O	-1.9%	·	?	·	2.24µM*
COc1cc(NC(=O)c2nccn2C)cc(C(=O)Nc2cccc(C(F)(F)F)c2)c1	-1.7%	?	-19.0%	6.51µM*	3.5%
COc1cc(CNc2cccc3[nH]c(C(F)(F)F)nc23)cc(OC)c1	-10.8%	23.1µM*	?	25.9µM*	·
